Assay in all cases: NCI-60 one-dose screen, 48 h (100 = growth as untreated, 0 = no growth, -100 = all killed)
In assay [1] the test system is HCT-15 colon. The conditions noted are these: 10 µM unless noted.
For assay [2], the system named is HT29 colon. The conditions noted are these: 10 µM unless noted.
Assay [3] relates to SNB-75 CNS. The conditions noted are these: 10 µM unless noted.
Assay [4] concerns SNB-19 CNS. As to conditions: 10 µM unless noted.
Assay [5] relates to U251 CNS. The conditions noted are these: 10 µM unless noted.
Assay [6] has as its system PC-3 prostate. The conditions noted are these: 10 µM unless noted.
In assay [7] the test system is SK-MEL-5 melanoma. As to conditions: 10 µM unless noted.
Assay [8] deals with UACC-62 melanoma. The conditions noted are these: 10 µM unless noted.
Assay [9] concerns LOX IMVI melanoma. The conditions noted are these: 10 µM.
The test system of assay [10] is SK-MEL-28 melanoma. The conditions noted are these: 10 µM unless noted.
Assay [11] concerns SK-MEL-2 melanoma. The conditions noted are these: 10 µM unless noted.
Assay [12] relates to EKVX NSCLC. As to conditions: 10 µM unless noted.
The subject of assay [13] is SN12C renal. The conditions noted are these: 10 µM unless noted.
The subject of assay [14] is UO-31 renal. The conditions noted are these: 10 µM unless noted.
In assay [15] the test system is TK-10 renal. The conditions noted are these: 10 µM unless noted.
Assay [16] deals with ACHN renal. The conditions noted are these: 10 µM unless noted.
Assay [17] relates to CAKI-1 renal. The conditions noted are these: 10 µM unless noted.
Assay [18] relates to A498 renal. As to conditions: 10 µM unless noted.
In assay [19] the test system is CCRF-CEM leukemia. As to conditions: 10 µM unless noted.
The test system of assay [20] is MOLT-4 leukemia. As to conditions: 10 µM unless noted.

Molecules are shown by their SMILES. This is part of a sample that, as a whole, favours compounds with a hit. Of some 83,000 tested, about 20% had one in any assay.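 In brief: 96-well plates, 48 h treatment, single concentration, percent growth endpoint.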 Values without a mark were called inactive. Activity calls are given as the source filed them. How the source made its calls: active means growth percent below 10; inactive means the rest.

Turning to `CC1CC(C)S(=O)(=O)C1` (stereo unspecified), the growth in assay [1] is 103%; in assay [2], 99.9%; in [3], 94.6%; in assay [4] it was 108%; in assay [5], 88.5%; in assay [6], 104%. The growth in [7] is 101%; in [8], 92.9%; in [9], 103%; in assay [10], 111%; in assay [11] it was 112%; in [12] it was 108%. For the same compound, the growth in assay [13] was 108%; in [14] it was 101%; in assay [15], 103%; in [16], 103%; in assay [17], 106%; in assay [18], 122%. Besides, the growth in assay [19] is 101%; in assay [20], 91.3%.
Turning to `CCCCCC(=O)OCCC1CCCCC1`, the growth was 107% in assay [1]; 101% in assay [2]; 89.1% in assay [3]; 112% in assay [4]; 96% in [5]; 98.7% in [6]. Also, the growth is 100% in assay [7]; 104% in assay [8]; 98.6% in assay [9]; 105% in [10]; 106% in [11]; 108% in [12]. The growth in [13] is 97.2%; in [14], 92.2%; in assay [15], 99%; in assay [16], 107%; in assay [17], 103%; in assay [18], 79.3%. In addition, the results for the growth in assay [19] and in assay [20] were 83.8% and 95.7%, respectively.
Turning to `NNc1ncnc2nc[nH]c12`, the growth in assay [1] is 44.1%; in assay [2], 53.7%; in [3], 89.3%; in assay [4], 96%; in [5], 72.2%; in assay [6], 63%. Also, the growth in assay [7] is 71.9%; in [8], 18.7%; in [9], 30.9%; in assay [10], 105%; in assay [11] it was -7.36% (active); in assay [12], 69.7%. Besides, the growth is 74.6% in assay [13]; 30.9% in [14]; 67.1% in [15]; 41.1% in [16]; 42.3% in assay [17]; 55.1% in assay [18]. The growth in [19] is 37.8%; in assay [20], 56.2%.
In the case of `NNc1ncnc2c1ncn2C1OC(CO)C(O)C1O` (stereo unspecified), the growth was 11.2% in assay [1]; 9.12% (active) in [2]; 94.2% in assay [3]; 57.8% in assay [4]; 39.7% in [5]; 32.3% in assay [6]. In addition, the growth was 88.4% in [7]; 60.5% in [8]; 32.6% in assay [9]; 88.8% in [10]; 73.5% in assay [11]; 60.5% in [12]. Further, the growth is 27.7% in assay [13]; 38.1% in assay [14]; 52.8% in [15]; 15.2% in assay [16]; 36.1% in [17]; 43% in assay [18]. Moreover, the growth in assay [19] was 72%; in assay [20], 109%.
For the compound `Cc1ccc(NCN2C(=O)c3ccccc3C2=O)c(C)n1`, the growth in assay [1] is 115%; in assay [2], 104%; in assay [3] it was 116%; in [4] it was 113%; in [5] it was 103%; in assay [6], 101%. Further, the growth in [7] is 100%; in assay [8] it was 109%; in assay [9] it was 104%; in assay [10], 116%; in assay [11] it was 124%; in assay [12] it was 106%. Besides, the growth in [13] was 111%; in assay [14], 87.3%; in assay [15], 119%; in assay [16] it was 117%; in [17], 105%; in assay [18] it was 88.7%. For the same compound, the growth in assay [20] is 104%.
Consider `C=CCN1CCCC1=O`, for which the growth is 104% in assay [1]; 96.3% in assay [2]; 70.2% in assay [3]; 93.1% in assay [4]; 102% in assay [5]; 94.6% in [6]. Besides, the growth in assay [7] was 101%; in assay [8], 86.1%; in [9], 108%; in assay [10] it was 108%; in assay [11], 161%; in assay [12] it was 96.8%. The growth is 94.2% in [13]; 101% in assay [14]; 90.2% in [15]; 109% in assay [16]; 95.8% in [17]; 91% in assay [18]. For the same compound, the growth in [20] was 93.8%.
As to `CCCCCCCCCCCCSC1=C(Cl)C(=O)C(OC)=C(OC)C1=O`, the growth in [1] is 25.6%; in assay [2] it was 27.8%; in assay [3], 44.9%; in assay [4], 71.8%; in assay [5], 26%; in assay [6] it was 23.1%. For the same compound, the growth was -37.6% (active) in assay [7]; 45.4% in [8]; 11.7% in [9]; 105% in assay [10]; 39.3% in assay [11]; 37.9% in assay [12]. In addition, the growth in assay [13] was 24.5%; in [14], 32.9%; in [15], 43.7%; in assay [16], 27.7%; in assay [17], 70.8%; in assay [18] it was 77.4%. Also, in assay [20], the growth was -4.73% (active).
Regarding `Cc1cccc(-[n+]2noc(N)n2)c1`, the growth was 66.4% in assay [1]; 102% in [2]; 82.1% in assay [3]; 81.4% in assay [4]; 86% in assay [5]; 60.3% in assay [6]. The growth is 97.4% in assay [7]; 40.7% in assay [8]; 46.9% in [9]; 113% in assay [10]; 145% in [11]; 67.9% in [12]. The growth in assay [13] was 95.7%; in [14], 49.7%; in [15] it was 124%; in assay [16], 46.1%; in assay [17], 59.6%; in assay [18], 113%. For the same compound, the growth in assay [20] was 72.8%.

Values taken from PubChem BioAssay (NCI).
